From the supplement of paper PMC11732987, “Enantioselective OTUD7B fragment discovery through chemoproteomics screening and high-throughput optimisation” (Communications Chemistry, 2025)

Key:
Test in all cases: log2 ratio of Biotin-Ahx-Ub-VS probe labelling (fragment/DMSO); higher = less target engagement (more negative = stronger competition), active = hit call of the paper (q ≤ 0.05, log2 ratio ≤ -1)
Details in all cases: compound concentration: 200 uM; treatment time: 3 h
[1] = biological target: T1, USP19 (UniProt O94966)
T1 sequence (whole entry): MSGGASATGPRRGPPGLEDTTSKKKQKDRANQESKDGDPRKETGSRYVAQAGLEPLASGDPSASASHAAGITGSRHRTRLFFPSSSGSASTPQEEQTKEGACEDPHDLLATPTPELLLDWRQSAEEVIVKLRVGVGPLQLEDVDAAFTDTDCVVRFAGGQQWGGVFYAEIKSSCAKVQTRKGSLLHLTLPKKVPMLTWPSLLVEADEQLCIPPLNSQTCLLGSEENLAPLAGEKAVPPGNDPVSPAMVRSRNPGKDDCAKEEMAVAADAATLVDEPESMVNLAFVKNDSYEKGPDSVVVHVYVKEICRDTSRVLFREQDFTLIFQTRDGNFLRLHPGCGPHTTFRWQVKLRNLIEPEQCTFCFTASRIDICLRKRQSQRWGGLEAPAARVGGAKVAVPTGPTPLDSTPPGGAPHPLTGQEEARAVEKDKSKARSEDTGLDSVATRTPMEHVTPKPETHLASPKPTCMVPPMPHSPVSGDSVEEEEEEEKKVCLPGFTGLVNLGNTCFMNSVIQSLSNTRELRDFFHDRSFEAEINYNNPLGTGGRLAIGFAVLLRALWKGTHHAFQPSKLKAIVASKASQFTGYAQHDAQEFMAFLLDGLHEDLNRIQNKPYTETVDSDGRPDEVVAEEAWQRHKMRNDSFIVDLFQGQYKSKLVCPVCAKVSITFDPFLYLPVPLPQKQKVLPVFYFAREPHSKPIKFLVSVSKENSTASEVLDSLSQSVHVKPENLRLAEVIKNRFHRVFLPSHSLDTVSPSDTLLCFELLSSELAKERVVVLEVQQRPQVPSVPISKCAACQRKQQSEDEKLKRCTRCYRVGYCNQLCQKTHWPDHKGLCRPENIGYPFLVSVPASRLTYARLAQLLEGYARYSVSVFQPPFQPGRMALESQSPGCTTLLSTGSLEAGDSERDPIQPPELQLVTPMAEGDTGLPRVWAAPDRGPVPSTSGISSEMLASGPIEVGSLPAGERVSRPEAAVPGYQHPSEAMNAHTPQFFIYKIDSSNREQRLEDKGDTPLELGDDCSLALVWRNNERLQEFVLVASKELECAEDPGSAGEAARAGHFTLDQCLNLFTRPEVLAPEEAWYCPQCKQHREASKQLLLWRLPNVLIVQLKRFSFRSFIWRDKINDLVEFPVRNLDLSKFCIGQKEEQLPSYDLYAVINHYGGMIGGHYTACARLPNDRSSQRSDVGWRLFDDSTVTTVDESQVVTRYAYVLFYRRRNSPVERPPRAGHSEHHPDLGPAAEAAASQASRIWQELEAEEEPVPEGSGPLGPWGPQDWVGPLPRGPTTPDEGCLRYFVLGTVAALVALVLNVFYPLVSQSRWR
Summary of the method: (§1)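 Labelled DUBs from HEK293T lysate were NeutrAvidin-enriched, digested with LysC and trypsin, and run by diaPASEF LC-MS/MS. Before that, each 495 µg sample in Tris/CHAPS/IGEPAL buffer with protease inhibitors was treated in triplicate with fragment at 200 µM or vehicle for 3 h, then with Biotin-Ahx-Ub-VS at 0.5 µM final for 1 h. Values are average log2 ratios of fragment over vehicle by unpaired t-test, based on global-median-normalised Spectronaut label-free quantities from proteins with ≥2 unique peptides.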

[2] = biological target: T2, USP22 (UniProt Q9UPT9)
T2 sequence (whole entry): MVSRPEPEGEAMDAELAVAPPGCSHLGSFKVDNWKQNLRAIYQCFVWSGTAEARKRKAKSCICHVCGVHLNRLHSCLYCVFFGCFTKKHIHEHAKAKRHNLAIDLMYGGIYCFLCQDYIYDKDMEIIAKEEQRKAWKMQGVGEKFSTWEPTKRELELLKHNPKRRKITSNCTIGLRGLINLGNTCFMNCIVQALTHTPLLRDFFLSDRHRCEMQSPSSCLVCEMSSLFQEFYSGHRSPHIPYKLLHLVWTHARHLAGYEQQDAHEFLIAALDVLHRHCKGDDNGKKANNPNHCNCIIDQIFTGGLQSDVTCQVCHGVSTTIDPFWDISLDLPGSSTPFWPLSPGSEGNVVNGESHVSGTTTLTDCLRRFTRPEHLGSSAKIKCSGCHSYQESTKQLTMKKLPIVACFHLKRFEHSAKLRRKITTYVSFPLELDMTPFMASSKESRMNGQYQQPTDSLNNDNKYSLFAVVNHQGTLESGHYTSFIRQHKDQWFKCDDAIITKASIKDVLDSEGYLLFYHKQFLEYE
Summary of the method: as §1

[3] = biological target: USP24 (UniProt Q9UPU5)
Chain of USP24 (Q9UPU5 whole entry): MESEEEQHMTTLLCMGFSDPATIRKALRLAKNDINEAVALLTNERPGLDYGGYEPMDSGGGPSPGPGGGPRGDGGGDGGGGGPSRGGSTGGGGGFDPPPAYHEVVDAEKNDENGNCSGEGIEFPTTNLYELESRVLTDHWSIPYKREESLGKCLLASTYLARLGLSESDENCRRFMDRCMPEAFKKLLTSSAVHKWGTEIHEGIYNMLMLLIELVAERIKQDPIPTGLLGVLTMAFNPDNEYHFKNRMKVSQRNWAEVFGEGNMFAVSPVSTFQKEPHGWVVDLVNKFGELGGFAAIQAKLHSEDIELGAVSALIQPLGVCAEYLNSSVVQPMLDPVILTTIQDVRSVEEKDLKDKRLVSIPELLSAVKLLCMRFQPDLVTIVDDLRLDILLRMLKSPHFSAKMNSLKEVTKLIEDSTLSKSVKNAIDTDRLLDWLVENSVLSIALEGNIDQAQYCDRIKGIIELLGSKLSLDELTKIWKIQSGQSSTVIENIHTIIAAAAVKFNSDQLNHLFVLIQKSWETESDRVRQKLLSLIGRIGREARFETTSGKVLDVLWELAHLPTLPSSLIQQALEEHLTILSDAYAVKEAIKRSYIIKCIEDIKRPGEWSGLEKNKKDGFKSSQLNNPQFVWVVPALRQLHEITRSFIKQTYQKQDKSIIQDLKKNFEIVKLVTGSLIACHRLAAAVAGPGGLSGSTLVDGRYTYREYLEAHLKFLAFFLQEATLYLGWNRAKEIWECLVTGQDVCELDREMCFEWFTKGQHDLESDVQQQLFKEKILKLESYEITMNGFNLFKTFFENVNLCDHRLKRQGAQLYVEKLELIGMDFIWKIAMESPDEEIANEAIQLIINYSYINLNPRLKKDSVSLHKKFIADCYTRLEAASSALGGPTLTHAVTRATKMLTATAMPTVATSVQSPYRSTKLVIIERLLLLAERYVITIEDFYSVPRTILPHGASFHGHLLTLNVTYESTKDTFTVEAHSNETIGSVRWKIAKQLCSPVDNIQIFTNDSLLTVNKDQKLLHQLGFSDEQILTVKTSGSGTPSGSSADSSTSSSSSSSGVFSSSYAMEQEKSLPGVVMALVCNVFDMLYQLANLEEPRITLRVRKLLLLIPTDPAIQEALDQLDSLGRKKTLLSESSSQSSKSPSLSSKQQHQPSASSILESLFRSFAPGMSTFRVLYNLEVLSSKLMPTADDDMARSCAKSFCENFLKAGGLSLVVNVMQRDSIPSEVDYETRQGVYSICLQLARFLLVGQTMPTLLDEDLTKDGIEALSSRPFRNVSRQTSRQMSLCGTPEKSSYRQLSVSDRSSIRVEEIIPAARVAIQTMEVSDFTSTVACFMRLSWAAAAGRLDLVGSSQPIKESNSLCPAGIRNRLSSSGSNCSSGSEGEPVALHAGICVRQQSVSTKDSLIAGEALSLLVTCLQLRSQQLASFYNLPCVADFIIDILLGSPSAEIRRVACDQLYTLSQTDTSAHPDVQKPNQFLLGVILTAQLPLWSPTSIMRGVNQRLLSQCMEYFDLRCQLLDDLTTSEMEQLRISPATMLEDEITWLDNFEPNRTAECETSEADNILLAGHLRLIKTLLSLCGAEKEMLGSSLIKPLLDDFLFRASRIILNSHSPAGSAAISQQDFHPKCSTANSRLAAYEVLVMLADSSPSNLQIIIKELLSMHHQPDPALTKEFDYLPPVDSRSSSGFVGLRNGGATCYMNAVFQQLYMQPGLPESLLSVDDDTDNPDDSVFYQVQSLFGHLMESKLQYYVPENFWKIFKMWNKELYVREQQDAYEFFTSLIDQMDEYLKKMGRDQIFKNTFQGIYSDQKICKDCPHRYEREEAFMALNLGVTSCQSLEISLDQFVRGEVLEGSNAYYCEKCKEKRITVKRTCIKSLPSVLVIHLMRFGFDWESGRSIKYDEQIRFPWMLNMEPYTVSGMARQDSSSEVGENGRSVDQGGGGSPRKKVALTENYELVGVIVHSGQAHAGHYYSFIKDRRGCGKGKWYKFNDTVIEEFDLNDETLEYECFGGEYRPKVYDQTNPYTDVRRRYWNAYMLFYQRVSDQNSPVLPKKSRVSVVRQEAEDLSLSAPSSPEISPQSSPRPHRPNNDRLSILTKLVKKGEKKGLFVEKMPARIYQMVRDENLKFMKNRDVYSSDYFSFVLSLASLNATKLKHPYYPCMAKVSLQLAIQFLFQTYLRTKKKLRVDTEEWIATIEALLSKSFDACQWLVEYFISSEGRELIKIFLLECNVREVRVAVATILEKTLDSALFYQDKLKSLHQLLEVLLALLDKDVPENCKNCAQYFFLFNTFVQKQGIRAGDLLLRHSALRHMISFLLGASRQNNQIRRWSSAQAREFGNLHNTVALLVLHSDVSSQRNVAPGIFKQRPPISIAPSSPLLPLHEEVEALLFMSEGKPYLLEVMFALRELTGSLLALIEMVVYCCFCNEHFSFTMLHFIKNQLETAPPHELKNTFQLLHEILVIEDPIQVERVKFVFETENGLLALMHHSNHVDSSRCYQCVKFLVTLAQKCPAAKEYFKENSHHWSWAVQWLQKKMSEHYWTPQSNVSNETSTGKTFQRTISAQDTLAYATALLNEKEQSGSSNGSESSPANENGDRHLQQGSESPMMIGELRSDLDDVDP
Summary of the method: as §1

[4] = biological target: T3, USP25 (UniProt Q9UHP3)
T3 sequence (whole entry): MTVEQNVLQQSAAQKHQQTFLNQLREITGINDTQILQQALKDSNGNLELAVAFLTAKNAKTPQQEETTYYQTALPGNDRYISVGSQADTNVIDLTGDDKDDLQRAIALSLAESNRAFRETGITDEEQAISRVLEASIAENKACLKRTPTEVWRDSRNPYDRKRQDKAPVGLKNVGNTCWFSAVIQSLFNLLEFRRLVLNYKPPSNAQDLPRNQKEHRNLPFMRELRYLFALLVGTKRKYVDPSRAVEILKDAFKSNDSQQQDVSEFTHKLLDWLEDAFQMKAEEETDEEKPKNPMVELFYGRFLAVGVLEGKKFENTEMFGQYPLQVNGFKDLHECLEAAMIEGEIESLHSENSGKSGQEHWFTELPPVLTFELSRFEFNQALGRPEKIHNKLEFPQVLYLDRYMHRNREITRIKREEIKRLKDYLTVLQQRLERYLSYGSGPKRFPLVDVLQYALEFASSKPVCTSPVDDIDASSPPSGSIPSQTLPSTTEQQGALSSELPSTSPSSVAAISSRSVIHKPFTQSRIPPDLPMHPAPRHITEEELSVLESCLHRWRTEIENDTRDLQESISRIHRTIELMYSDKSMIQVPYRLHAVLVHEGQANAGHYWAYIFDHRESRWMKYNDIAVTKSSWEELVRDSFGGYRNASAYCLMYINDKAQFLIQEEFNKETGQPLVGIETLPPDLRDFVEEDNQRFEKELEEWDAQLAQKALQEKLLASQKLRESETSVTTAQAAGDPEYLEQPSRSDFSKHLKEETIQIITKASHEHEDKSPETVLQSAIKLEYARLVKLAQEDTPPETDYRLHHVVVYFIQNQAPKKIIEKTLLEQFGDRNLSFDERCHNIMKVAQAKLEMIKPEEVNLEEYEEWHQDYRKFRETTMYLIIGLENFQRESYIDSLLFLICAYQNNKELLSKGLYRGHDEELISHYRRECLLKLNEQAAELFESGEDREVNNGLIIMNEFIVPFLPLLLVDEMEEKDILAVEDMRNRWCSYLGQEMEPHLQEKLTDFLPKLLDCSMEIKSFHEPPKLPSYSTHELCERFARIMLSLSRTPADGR
Summary of the method: as §1

[5] = biological target: T4, USP28 (UniProt Q96RU2)
T4 sequence (whole entry): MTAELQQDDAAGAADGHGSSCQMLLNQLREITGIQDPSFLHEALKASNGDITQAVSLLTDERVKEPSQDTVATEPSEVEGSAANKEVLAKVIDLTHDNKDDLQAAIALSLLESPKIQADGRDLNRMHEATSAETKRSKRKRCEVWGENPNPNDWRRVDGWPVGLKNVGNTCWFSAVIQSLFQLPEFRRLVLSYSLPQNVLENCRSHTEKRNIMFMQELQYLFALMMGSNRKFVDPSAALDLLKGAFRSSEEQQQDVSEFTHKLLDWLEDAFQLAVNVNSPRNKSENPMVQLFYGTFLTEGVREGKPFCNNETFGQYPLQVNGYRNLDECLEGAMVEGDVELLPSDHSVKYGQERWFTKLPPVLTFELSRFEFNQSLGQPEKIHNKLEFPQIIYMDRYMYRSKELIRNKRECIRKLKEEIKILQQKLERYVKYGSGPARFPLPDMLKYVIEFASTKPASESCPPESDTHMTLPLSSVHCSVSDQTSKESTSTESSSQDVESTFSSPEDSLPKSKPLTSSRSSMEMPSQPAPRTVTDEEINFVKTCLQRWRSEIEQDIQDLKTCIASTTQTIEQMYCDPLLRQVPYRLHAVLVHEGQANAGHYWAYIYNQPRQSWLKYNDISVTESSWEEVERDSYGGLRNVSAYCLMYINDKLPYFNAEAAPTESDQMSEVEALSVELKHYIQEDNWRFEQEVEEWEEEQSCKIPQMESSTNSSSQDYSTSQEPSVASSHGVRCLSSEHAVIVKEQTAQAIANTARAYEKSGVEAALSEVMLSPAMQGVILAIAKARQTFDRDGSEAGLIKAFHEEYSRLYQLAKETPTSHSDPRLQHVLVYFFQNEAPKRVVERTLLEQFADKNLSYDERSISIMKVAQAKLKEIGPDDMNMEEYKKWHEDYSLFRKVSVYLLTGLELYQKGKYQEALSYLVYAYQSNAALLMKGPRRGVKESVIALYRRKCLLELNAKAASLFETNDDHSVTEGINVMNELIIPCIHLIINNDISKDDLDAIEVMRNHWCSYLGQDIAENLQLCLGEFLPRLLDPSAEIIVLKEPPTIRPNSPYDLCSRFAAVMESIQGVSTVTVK
Summary of the method: as §1

Measured: log2 ratio of Biotin-Ahx-Ub-VS probe labelling

O=C(CCl)NC1CCS(=O)(=O)c2ccccc21 (stereo not given)
inactive: [1] -0.237 | [2] -0.0769 | [3] -0.183 | [4] -0.461 | [5] -0.943
